Among the data in PubChem BioAssay (Tox21) are Potency values, retold here.

Records with an inconclusive call do not appear. Where a call stands in place of a potency, no number is given. The source made the active and inactive calls. The call rests on the fitted dose curve; in most records, active means well fitted activation curve with a large enough effect in the signal ratio in the repeat runs (not every such curve was filed as active); inconclusive means weak or mixed curves, or effect the other way; inactive means flat fitted curve, though single readings scatter; the % refers to the signal ratio.

The test is described as follows: qHTS assay to identify small molecule agonists of the endoplasmic reticulum stress response signaling pathway (AID 1159516). The conditions noted are these: ESRE-bla HeLa, ER stress beta-lactamase reporter, 5 h; series mostly up to 61 µM. Put shortly:
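Cells are seeded at 1,500 per well and incubated overnight. Compounds in DMSO are added for 5 hr at 37 C, then beta-lactamase FRET substrate for 2 hr at room temperature, and fluorescence at 460 and 530 nm is measured.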
On the technique in general: qHTS replaces the single test concentration by a dilution series.
For the compound `CCCCO`, the Potency entry is “inactive”.
With `CCCn1cnc2c1c(=O)n(CCCCC(C)=O)c(=O)n2C`, the Potency result was “inactive”.
The same measure for `ClCCOCCOCCCl`: “inactive”.
In the case of `CC1=CC[C@H](C(C)C)C=C1`, the Potency entry is “inactive”.
The same measure for `OC[C@H]1O[C@@H](OCCc2ccc(O)cc2)[C@H](O)[C@@H](O)[C@@H]1O`: “inactive”; for `Cc1ccc(C(=O)Oc2ccc(C(O)CNC(C)(C)C)cc2OC(=O)c2ccc(C)cc2)cc1` (stereo not given): “inactive”.
As for `C/C=C/C=C/CO`, the Potency result is “inactive”.
The same measure for `CCCCCCCN`: “inactive”; for `CCOC(=O)C(F)(F)F`: “inactive”.
`CN1Cc2cc(C(=O)N3CCC(C4CCNCC4)CC3)ccc2NC(CC(=O)O)C1=O` (stereo not given): the Potency result is “inactive”.
`O=C1OC(CN2CCOCC2)CN1/N=C/c1ccc([N+](=O)[O-])o1` (stereo not given): the Potency result is “inactive”.
For the compound `CN(C)CCCN1c2ccccc2Sc2ccccc21`, the Potency entry was “inactive”.
The entry for `CCOC(=O)C(=O)CCc1ccccc1` is “inactive”; for `O=C(Cl)c1cc(C(=O)Cl)cc(C(=O)Cl)c1` it is “inactive”; for `CC(=O)c1ccc2c(c1)N(CCCN1CCC(CCO)CC1)c1ccccc1S2` it is “inactive”.
